Assay outcomes deposited in PubChem BioAssay by National Center for Advancing Translational Sciences (NCATS).
The full list was thinned out, with hits kept by preference.
ERK EGF block: EGF-driven ERK pathway inhibition; 130,000 tested, 0.41% active; AID 1454; Potency, µM (doses to about 11.5 µM), for the others: at the highest dose activity change, negative = inhibition, hits mostly inhibitors; HEK293-V1b, EGF-stimulated phospho-ERK AlphaScreen;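 also: potency is read from the fitted curve at half-maximal effect; plate controls were stimulated vehicle wells for no effect and unstimulated vehicle basal for full effect; nearly all actives have a fitted effect of over 55% in size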
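Compounds are titrated over HEK293-V1b cells kept overnight in 1% FBS. After 30 min at 37C, EGF (25 nM final) triggers ERK phosphorylation for 5 min, measured by AlphaScreen in lysates.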
NPSR antagonist: antagonists of human neuropeptide S receptor cAMP signaling | Q6W5P4 | CHO-NPSR cells, cAMP TR-FRET, antagonist mode | Potency, µM (series often up to 38.3 µM), for inactives: at the highest dose activity change, negative = inhibition, hits mostly inhibitors | 220,000 tested, 1% active | AID 1461; also: potency is read from the fitted curve at half-maximal effect; % is scaled to controls: 0 for no effect and ±100 for the full control effect; nearly all actives have a fitted effect of over 50% in size
Target sequence (Q6W5P4 whole entry, looked up): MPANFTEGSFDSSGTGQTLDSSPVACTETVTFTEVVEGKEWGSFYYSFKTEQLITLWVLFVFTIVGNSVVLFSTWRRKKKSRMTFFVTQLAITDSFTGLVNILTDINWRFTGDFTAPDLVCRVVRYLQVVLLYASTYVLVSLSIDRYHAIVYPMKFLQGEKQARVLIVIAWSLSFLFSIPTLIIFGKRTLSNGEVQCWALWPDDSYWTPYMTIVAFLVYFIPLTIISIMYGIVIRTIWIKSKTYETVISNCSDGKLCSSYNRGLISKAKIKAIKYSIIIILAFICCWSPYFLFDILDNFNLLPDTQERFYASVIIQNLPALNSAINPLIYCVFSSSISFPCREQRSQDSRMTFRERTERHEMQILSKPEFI
ERK pERK EGF: reduces EGF-stimulated ERK phosphorylation in HEK293 cells; shares compounds with ERK EGF block; HEK293 EGF-stimulated ERK phosphorylation, AlphaScreen; Potency, µM (top dose mostly 57.5 µM), without a hit: at the highest dose activity change, negative = inhibition, actives largely listed as inhibitors; 60 tested, 60% active
cRaf kinase inh: blocks human c-Raf kinase activity; 70 tested, under 10 active; shares compounds with ERK EGF block; c-Raf kinase inhibition, homogeneous biochemical assay; AID 1728; activity change, negative = inhibition, % at 76.9 µM
MEK inh: MEK1 (human) kinase inhibition. Potency, µM (highest dose often 76.9 µM), without a hit: at the top dose activity change, negative = inhibition, actives largely listed as inhibitors. 70 tested, under 10 active. shares compounds with ERK EGF block. homogeneous MEK kinase activity assay, ERK pathway
Numbers without * were called inactive; ? = inconclusive; . = no result shown; ! = not active in a repeat; [ ] = remark or other dose. Calls follow the shape of the dose curve; as a rule, active = well fitted curve in the direction sought with a large enough effect; inconclusive = small, poorly fitted or top-dose-only effect, or another doubt; inactive = no such curve, though single readings can be large; an effect the other way counts as inactive or inconclusive.

SMILES	ERK EGF block	NPSR antagonist	others
NC(=NCCc1ccc(I)cc1)SCCCc1cnc[nH]1	2%	.
FC(F)(F)c1ccc2c(c1)N(CCCN1CCN(CCCl)CC1)c1ccccc1S2	.	7.9µM*
CC(C)C[C@H]1C(=O)N2CCC[C@@H]2[C@@]2(O)O[C@](NC(=O)[C@@H]3C=C4c5cccc6[nH]cc(c56)C[C@@H]4N(C)C3)(C(C)C)C(=O)N12	2%[25.7 µM]	.
CC(C)C[C@H]1C(=O)N2CCCC2[C@]2(O)O[C@](NC(=O)[C@@H]3C=C4c5cccc6[nH]c(Br)c(c56)C[C@H]4N(C)C3)(C(C)C)C(=O)N12 (stereo partly specified)	-1%	13µM*
ClC1=C(Cl)C(Cl)=C(Cl)C1=C/C=C/c1ccccc1	11µM*	55%[7.67 µM]
C=C1C([C@@]2(C)C(OC(C)=O)CC(=O)O[C@@](C)(COC(C)=O)C2CC(=O)OC)C(OC=O)C(OC(=O)C(OC(C)=O)C(C)CC)[C@]2(C)C(c3ccoc3)CC(=O)C12O (stereo partly specified)	-6%	.
Cc1cc(C=C2C(=O)NC(=S)NC2=O)c(C)n1-c1ccc2c(c1)OCO2	4%	13µM*
Cc1ccc(N2C(=O)NC(=O)/C(=C/C=C/c3ccco3)C2=O)cc1	0%	-53%
C[C@H]1C[C@H](C)C(=O)[C@@H]([C@H](O)CC2CC(=O)NC(=O)C2)C1	-2%	.
CC1=CC(=O)c2c(O)cccc2C1=O	5.6µM*!	.	ERK pERK EGF=7.1µM*;cRaf kinase inh=?;MEK inh=?
CCCC[N+]12C3CC(C(CC)[C@H]1O)[C@@H]1C(O)C4(C[C@@H]12)c1ccccc1N(C)C34 (stereo partly specified)	-4%	.
Cc1cc(C)cc(N2C(=O)NC(=O)/C(=C\C=C\c3ccco3)C2=O)c1	?	10µM*
Cc1ccc(N2C(=O)NC(=O)/C(=C/c3ccoc3)C2=O)cc1	5%[57.5 µM]	6%
CCCCCCCCCCCCCCCCOC[C@@H](O)COP(=O)([O-])OCC[N+](C)(C)C	-11%	.
C[n+]1c(-c2ccccc2)cc(-c2ccc(Cl)cc2)cc1-c1ccccc1	5%	-6%
COC(=O)C1=CO[C@@H](C)[C@@H]2CN3CC[C@]4(C(=O)Nc5c4ccc(OC)c5OC)[C@H]3C[C@H]12	-5%	.
CC(C)c1ccc(N2C(=O)NC(=O)/C(=C/C=C/c3ccco3)C2=O)cc1	-1%	6.3µM*
C=CCN1C[C@H](C)N([C@H](c2ccc(C(=O)N(CC)CC)cc2)c2cccc(O)c2)C[C@H]1C	-14%	.
C#CCN1C(C)=C(C(=O)CCO)[C@@H](c2cccc(-n3oo3)c2)C(C(=O)OC)=C1C	-9%	.
O=C1NC(=O)C(=Cc2ccccc2Oc2ccc(F)cc2)C(=O)N1	4µM*	-2%	ERK pERK EGF=2%;cRaf kinase inh=-8;MEK inh=?
CN(C)c1ccc(-[n+]2c(-c3ccccc3)cc(-c3ccccc3)cc2-c2ccccc2)cc1	?	13µM*
CN1C(=O)C(=Cc2ccccc2Oc2ccc(Cl)c(F)c2)C(=O)N(C)C1=O	.	-23%[46.1 µM]
COc1ccc2c(c1)[C@@]13CCCCC1[C@@H](C2)N(C)CC3 (stereo partly specified)	0%	.
O=c1ccc2cc(O[C@H]3OC(CO)C(O)C(O)C3O)c(O)cc2o1 (stereo partly specified)	-9%	.
Cc1ccc(C[N+](C)(C)C)o1	12%	.
SMILES	ERK EGF block	NPSR antagonist	others
CCCCCC[C@H]1C(=O)O[C@H](C)[C@H](NC(=O)c2cccc(NC=O)c2O)C(=O)O[C@@H](C)[C@H]1OC(=O)CC(C)C	-10%[25.7 µM]	.
COC(=O)C1(C)C=C2C(=C(C)C(=O)C2C)CN1 (stereo unspecified)	3%	.
c1ccc(-c2cc(-c3ccccc3)[n+](-c3ccccc3)c(-c3ccccc3)c2)cc1	22µM*	?
CN[C@@H](Cc1c[nH]c2ccccc12)C(=O)O	-13%	.
CC(=O)O[C@@H]1C[C@@]2(C)C(c3ccoc3)C[C@H]3O[C@]32[C@]2(C)C(=O)C(O)=C3C(C)(C)C(=O)C=C[C@]3(C)C12 (stereo partly specified)	-15%	.
Nc1ccc(CCN2CCN(c3cccc(C(F)(F)F)c3)CC2)cc1	0%	6%[46.1 µM]
N#CC(=Cc1ccc(O)c(O)c1)C(N)=S	5%	?
O=C1CCC[C@H]2[C@H]3CCCN4CCCC(=CN12)[C@@H]34	-12%	.
Cc1cc(C=C2C(=O)NC(=O)NC2=O)c(C)n1-c1ccc2c(c1)OCO2	?	10%[46.1 µM]
